Inconclusive results are not listed. A number with no mark means an inactive call. Activity calls are given as the source filed them. The call rests on the fitted dose curve; in most records, active means well fitted cell-killing curve with a large enough effect; inconclusive means small, poorly fitted or top-dose-only effect; inactive means no such curve, though single readings can be large or run the other way.
assay: qHTS of pediatric cancer cell lines to identify multiple opportunities for drug repurposing: Primary screen for LAN-5 cells (AID 1347100); details: LAN-5 neuroblastoma viability, CellTiter-Glo luminescence, 48 h; series mostly up to 46 µM; activity change, negative = cytotoxic: at the top concentration
Source text: Drug repurposing or repositioning has been offered as a strategy for drug development in oncology programs. This approach has special potential for childhood cancers and other rare or orphan diseases, where the expected return on new drug development has been a disincentive to pharmaceuticals.
In this project we exploit the poly-pharmacology of drugs to discover new indications via phenotypic screening of a panel of 19 well-characterized cell lines derived from solid tumors seen in children and adolescents. The goal is to identify approved drugs with previously unrecognized anticancer properties that has the potential to reveal new mechanisms and biological processes involved in carcinogenesis or drug resistance. We employed a titration-based paradigm (quantitative high-throughput screening or qHTS), where all compounds were tested at multiple concentrations for their effect on cell viability. Concentration-response curves (CRCs) were derived directly from the primary screen, and both potency and efficacy values were used to identify compounds with robust bioactivity profiles. We screened the NIH Chemical Genomics Center (NCGC) Pharmaceutical Collection (NPC) and Mechanism Interrogation Plate (MIPE) small molecule collections of approved and investigational compounds against these cell lines; and measured metabolically active cells after 48 hours of compound treatment as a proxy for cell viability.
Assay Submitter: Nathalia J. Martinez, National Center for Advancing Translational Sciences, National Institutes of Health, Rockville, MD, USA; email: natalia.martinez@nih.gov
[1] Shen, M et al. Quantitative high-throughput phenotypic screening of pediatric cancer cell lines identifies multiple opportunities for drug repurposing. Oncotarget 2017 Dec 19;9(4):4758-4772. PMID 29435139.
The cells were obtained from University of North Carolina (UNC), Pediatric Preclinical Testing Program (PPT), and Coriell Institute (CI).
qHTS cell viability assay:
Cells were assayed in growth media at a density of 500-1,000 cells/well. Five microliters of cells were dispensed into 1,536-well, white, solid-bottom, TC-treated plates (Greiner Bio One) using a multidrop dispenser and incubated at 37 degrees C, 5% CO2, under a humidified atmosphere for 5 hours. Twenty-three nanoliters of compounds and controls (neutral control DMSO or positive control bortezomib at final concentration of 2.3 µM) were subsequently transferred by Kalypsys pintool. For primary screens, the MIPE collection was tested at 11-point dilutions (final concentrations range from 0.78 nM to 46 µM) and the NPC collection at 8-point dilutions (final concentrations range from 0.59 nM to 46 µM). Compounds tested in follow-up screens were assayed at 11-point dilutions. Cells were incubated for 48 hours, followed by addition of 3 µL of CellTiter-Glo (Promega). After a 15 min incubation at room temperature, samples were analyzed for luminescence intensity using a ViewLux High-throughput CCD imager equipped with clear filters.
Potency means the concentration at half of the fitted maximal effect.

Compound	activity change, negative = cytotoxic	Potency
Nc1ncnc2c1ncn2[C@@H]1O[C@H](CO)[C@@H](O)[C@H]1O	6.73%	
N[C@@H](CSSC[C@H](N)C(=O)O)C(=O)O	6.24% [at 0.597 µM]	
O=S(=O)(O)c1cc(I)c(O)c2ncccc12	4.55%	
COc1ccc(S(=O)(=O)Nc2nnc(CC(C)C)s2)cc1	-14.7%	
NC(=O)c1ncn([C@@H]2O[C@H](CO)[C@@H](O)[C@H]2O)n1	4.83%	
CC12CCC(CC1)C(C)(C)O2	1.72%	
C[C@@H]1CCN(C(=O)[C@H](CCCN=C(N)N)NS(=O)(=O)c2cccc3c2NC[C@H](C)C3)[C@@H](C(=O)O)C1	0.749%	
CCN(CC)CCOC(=O)C1(C2CCCCC2)CCCCC1	0.849%	
CC1(C)CO[C@@H](CC(=O)O)CN1	19.4%	
c1ccc(CN(CC2=NCCN2)c2ccccc2)cc1	-13.6%	
CC(=O)Nc1ccc(/C=N/NC(N)=S)cc1	5.14%	
COc1ccc(Cl)cc1C(=O)NCCc1ccc(S(=O)(=O)NC(=O)NC2CCCCC2)cc1	-8.63%	
CCOc1nc2cccc(C(=O)O)c2n1Cc1ccc(-c2ccccc2-c2nn[nH]n2)cc1	9.82%	
C[C@H]1O[C@H](O[C@H]2[C@H](O)[C@@H](O)[C@@H](O[C@H]3[C@H](O)[C@@H](O)[C@H](O)O[C@@H]3CO)O[C@@H]2CO)[C@H](O)[C@@H](O)[C@@H]1N[C@H]1C=C(CO)[C@@H](O)[C@H](O)[C@H]1O	-19.7%	
[Cl][In]([Cl])[Cl]	14.8% [at 92.7 µM]	
C[C@]12CC[C@@H]3c4ccc(O)cc4CC[C@H]3[C@@H]1CCC2=O	-21.9%	
C[C@@H]1C[C@H]2[C@@H]3C[C@H](F)C4=CC(=O)C=C[C@]4(C)[C@@]3(F)[C@@H](O)C[C@]2(C)[C@@]1(O)C(=O)CO	17%	
CCOc1ccc2ccccc2c1C(=O)N[C@@H]1C(=O)N2[C@@H]1SC(C)(C)[C@@H]2C(=O)O	24.3%	
OCc1cc(C(O)CNCCCCCCOCCCCc2ccccc2)ccc1O (stereo not given)	-19.6%	
O=C(Oc1ccccc1C(=O)O)c1ccccc1O	11.5%	

Compound	activity change, negative = cytotoxic	Potency
CC(C(O)c1ccc(O)cc1)N1CCC(Cc2ccccc2)CC1 (stereo not given)	-27.1%	
CCCCN1CCCC[C@H]1C(=O)Nc1c(C)cccc1C	-6.14%	
CCC(=O)c1ccc(O)cc1	19.7%	
O=C(O)c1ccccn1	-8.66%	
Nc1ccc(S(=O)(=O)NC(=O)c2ccccc2)cc1	-3.9%	
O=C1NS(=O)(=O)c2ccccc21	-1.36%	
CN1CCCCC1CCN1c2ccccc2Sc2ccc(S(C)=O)cc21 (stereo not given)	-11.3%	
C[C@H]1O[C@@H](n2cc(F)c(=O)[nH]c2=O)[C@H](O)[C@@H]1O	-6%	
CCCCCCCCCCCCCCCCCCOCC(O)CO (stereo not given)	10.2%	
COc1cc(C(=O)N2CCOCC2)cc(OC)c1OC	31.7%	
O=C(O)CC(O)C(=O)O (stereo not given)	12.9%	
COc1ccccc1O	23.5% [at 92.7 µM]	
CC[C@H]1CN2CCc3cc(OC)c(OC)cc3[C@@H]2C[C@@H]1C[C@H]1NCCc2cc(OC)c(OC)cc21		335 nM (active)
COc1ccc2c(c1)C(=O)N(CCc1ccc(S(=O)(=O)NC(=O)NC3CCCCC3)cc1)C(=O)C2(C)C	-3.3%	
C/C(=C(\CCOP(=O)(O)O)SC(=O)c1ccccc1)N(C=O)Cc1cnc(C)nc1N	5.99% [at 4.84 µM]	
O=C(O)COc1nn(Cc2ccccc2)c2ccccc12	12.5%	
CC(C)(C)C(=O)NCCCC(=O)O	3.11%	
O=C(O)[C@@H]1CSCN1	2.15%	
Cn1cc[nH]c1=S	20.3%	
NC(=O)NNc1ccccc1	5.21%	
